Screening results: PubChem BioAssay, National Center for Advancing Translational Sciences (NCATS)
In the library only some 9.2% were active in any assay of this set; here they are far more common.
ELG1 genotox = inducers of genotoxicity in HEK293T ELG1-luciferase cells. HEK293T ELG1-luciferase reporter, luminescence, 16 h. hit rate 1.3% among 330,000. Potency, µM (titrated, usually from 46 µM), usual class: activators. AID 504466; further: nearly all actives have a fitted effect of over 60% in size
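Genotoxic stress is detected as increased luminescence from luciferase-tagged ELG1 in HEK293T cells, measured with ONE-Glo after a 16 hr treatment at 37 °C.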
SMN2 splice up = enhancers of SMN2 splice variant expression | HEK293 SMN2-luciferase splicing reporter, luminescence, 30-36 h | Potency, µM (titrated, usually from 46.1 µM), most hits filed as activators | hit rate 2.8% among 210,000; further: nearly all actives have a fitted effect of over 55% in size
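HEK293 cells carry an SMN2 […]–luciferase reporter in which exon 7 inclusion puts luciferase in frame. Cells were plated 10-12 h before compound addition, then incubated 30-36 h at 37C. ONE-Glo luminescence was read; sodium butyrate at 4.5 mM final served as control.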
Rab9 promoter act = Rab9 promoter activation; hit rate 2.8% among 320,000; Potency, µM (highest dose often 9.22 µM), usual class: activators; Huh7 Rab9 promoter-luciferase reporter, luminescence, 24 h; further: nearly all actives have a fitted effect of over 60% in size
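Using Huh7 cells stably transfected with Rab9 promoter–luciferase, compounds were incubated 24 h at 37 °C, 5% CO2; luciferase luminescence was read 10 min after reagent addition.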
ELG1 DNA repair = blocks ELG1-dependent DNA repair in HEK293T cells. HEK293T ELG1-luciferase reporter, luminescence, 16 h; DNA damage induced by 5-fluorouridine. AID 504467. hit rate 2.3% among 330,000. Potency, µM (top dose mostly 46.1 µM), most hits filed as inhibitors; further: nearly all actives have a fitted effect of over 55% in size
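5-Fluorouridine DNA damage + compound/DMSO, 2,000 cells/well, 16 h, 37 °C/5% CO2. ONE-Glo, 30 min RT, luminescence. Readout = decrease in reporter signal.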
FLuc modulator = inhibits or activates purified firefly luciferase, miR-21 counter-screen. P08659. purified FLuc, Km substrates, luminescence inhibition. Potency, µM (series often up to 57.5 µM), hits mostly inhibitors. hit rate 6.9% among 360,000. AID 588342; further: nearly all actives have a fitted effect of over 55% in size
Target sequence (P08659 whole entry, looked up): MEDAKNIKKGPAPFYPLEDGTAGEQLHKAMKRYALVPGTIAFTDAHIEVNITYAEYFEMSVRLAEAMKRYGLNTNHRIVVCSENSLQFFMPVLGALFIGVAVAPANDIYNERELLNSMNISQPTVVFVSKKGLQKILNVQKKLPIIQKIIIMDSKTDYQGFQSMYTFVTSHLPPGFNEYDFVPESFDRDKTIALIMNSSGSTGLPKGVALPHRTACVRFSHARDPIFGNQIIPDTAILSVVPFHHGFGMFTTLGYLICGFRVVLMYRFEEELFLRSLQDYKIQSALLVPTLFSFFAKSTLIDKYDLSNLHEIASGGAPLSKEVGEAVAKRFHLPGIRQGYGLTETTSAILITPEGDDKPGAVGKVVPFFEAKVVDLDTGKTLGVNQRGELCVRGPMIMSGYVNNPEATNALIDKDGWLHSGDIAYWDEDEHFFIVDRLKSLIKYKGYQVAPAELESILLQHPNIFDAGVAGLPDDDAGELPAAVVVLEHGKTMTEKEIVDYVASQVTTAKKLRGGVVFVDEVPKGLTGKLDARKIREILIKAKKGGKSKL
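Biochemical qHTS of compounds, final roughly 60 µM downward over six points, against 10 nM purified firefly luciferase using Km concentrations of substrates (10 uM D-luciferin, 10 uM ATP) in Tris acetate pH 7.5 buffer; luminescence output.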
NPC1 prom act = activators of NPC1 promoter. Huh7 NPC1 promoter luciferase reporter, 24 h. Potency, µM (top dose mostly 9.22 µM), most hits filed as activators. hit rate 2.4% among 320,000. AID 485313; further: nearly all actives have a fitted effect of over 60% in size
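Luciferase expression driven by the NPC1 promoter was measured in stably transfected Huh7 cells after a 24 h compound incubation, using a luciferase reagent and a luminescence read.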
Each line names hits and unclear results; the compound was inactive in the other large screens. The call rests on the fitted dose curve; in most records, active means well fitted curve in the direction sought with a large enough effect; inconclusive means small, poorly fitted or top-dose-only effect, or another doubt; inactive means no such curve, though single readings can be large; an effect the other way counts as inactive or inconclusive.

N#C/C(=C\c1c[nH]c2ccccc12)C(N)=O	FLuc modulator inconclusive (no result: SMN2 splice up)
Nn1c(Nc2ccccc2)nc2sc3c(c2c1=O)CCCC3	SMN2 splice up inconclusive, ELG1 DNA repair inconclusive, FLuc modulator 15.1µM
Cc1ccc(C(=O)OCC(=O)Nc2ccc3c(c2)OCO3)o1	ELG1 DNA repair inconclusive
CCC(CC)c1nnc(NC(=O)C2CC(=O)N(C3CCCC3)C2)s1 (configuration not stated)	none (no result: SMN2 splice up)
CN(C)S(=O)(=O)c1ccc(SCC(=O)Nc2ccc3c(c2)OCCO3)nc1	ELG1 DNA repair inconclusive, FLuc modulator 21µM (no result: SMN2 splice up)
CC(=O)Cc1nsc(Nc2ccc(F)cc2)n1	ELG1 DNA repair inconclusive
COc1ccc(N2CCN(C(C)C(=O)N(C)Cc3ccccc3)CC2)cc1 (configuration not stated)	none (no result: SMN2 splice up)
COc1ccc2nc(NC(=O)c3ccc([N+](=O)[O-])o3)sc2c1	Rab9 promoter act 2.82µM, ELG1 DNA repair inconclusive, FLuc modulator 2.13µM, NPC1 prom act inconclusive (no result: SMN2 splice up)
O=C(/C=C/c1ccccc1)Nc1cccnc1	ELG1 genotox inconclusive, Rab9 promoter act 2.2µM, ELG1 DNA repair inconclusive, FLuc modulator 6.7µM, NPC1 prom act 2.2µM (no result: SMN2 splice up)
O=C(COc1cccc([N+](=O)[O-])c1)N/N=C/c1ccco1	none
COCCn1c(C)cc(C2=NNC(=Nc3ccc(Cl)cc3Cl)SC2)c1C	FLuc modulator inconclusive
Cc1ccc(N=Cc2cc(C)n(C3CCCC3)c2C)cc1	FLuc modulator 11µM
COc1ccc(/C(C)=N/NC(=O)c2cc(-c3cccnc3)nc3ccccc23)cc1	none
COC(=O)c1ccc(CSc2nc3ccccc3o2)cc1	ELG1 genotox inconclusive, SMN2 splice up 22µM, Rab9 promoter act 0.89µM, ELG1 DNA repair inconclusive, FLuc modulator 1.1µM, NPC1 prom act 1.6µM
Cc1ccc(-n2nnnc2SCC(=O)c2c(N)n(C3CC3)c(=O)[nH]c2=O)cc1C	none (no result: SMN2 splice up)
CC(=O)OCc1c(C)cc(C)c(/C=C(/C#N)C(N)=O)c1C	none
CCc1ccccc1NC(=O)c1cnc2sc(N3CCCC3)nn2c1=O	none (no result: ELG1 genotox, SMN2 splice up, Rab9 promoter act, ELG1 DNA repair, NPC1 prom act)
COc1ccc2c(c1)CCc1c(-c3noc4c3CCc3cc(OC)ccc3-4)noc1-2	none (no result: ELG1 genotox, Rab9 promoter act, ELG1 DNA repair, FLuc modulator, NPC1 prom act)
O=C1/C(=C/c2cccs2)Cc2ccccc21	ELG1 genotox inconclusive, ELG1 DNA repair inconclusive, FLuc modulator 3.8µM (no result: SMN2 splice up)
COc1ccc(CCn2nc(C)c([N+](=O)[O-])c2C)cc1	ELG1 genotox 16µM, Rab9 promoter act 3.2µM, ELG1 DNA repair inconclusive, FLuc modulator 12µM, NPC1 prom act 3.2µM (no result: SMN2 splice up)
COc1ccc(/C=N/OC(=O)Nc2ccccc2OC)cc1	ELG1 genotox inconclusive, SMN2 splice up 15.8µM, Rab9 promoter act inconclusive, ELG1 DNA repair inconclusive, FLuc modulator 8.49µM
O=C(Nc1ccc2c(c1)OCO2)c1cc(C2CC2)on1	ELG1 genotox 2.1µM, SMN2 splice up 11µM, Rab9 promoter act 1.4µM, ELG1 DNA repair inconclusive, FLuc modulator 4.3µM, NPC1 prom act 1.6µM
COc1ccc(NC(=O)C2CC(c3ccccc3O)=NO2)cc1OC (configuration not stated)	none (no result: SMN2 splice up)
O=C(Nc1nnc(CCN2CCCCC2)s1)c1ccc(Cl)cc1Cl	none (no result: SMN2 splice up)
COc1ccc(CCNC(=O)C(=O)NCC2OCCN2S(=O)(=O)c2ccc(OC)c(OC)c2)cc1 (configuration not stated)	ELG1 DNA repair inconclusive (no result: SMN2 splice up)
Cc1ccc(NC(=S)N2CCC(O)CC2)c(C)c1	none
COc1ccc(C2CC(=O)N(C)c3ccccc3S2)cc1 (configuration not stated)	ELG1 genotox 18µM, ELG1 DNA repair inconclusive, FLuc modulator 24µM
O=C(c1ccco1)N1CCN(c2ncnc3sc4c(c23)CCC4)CC1	ELG1 DNA repair 15µM
COc1ccccc1/C=C1\CCC(C2CCCC2)C1=O (configuration not stated)	ELG1 DNA repair inconclusive, FLuc modulator 19µM (no result: SMN2 splice up)
CCC(C)NC(=O)CN1C(=O)c2cccnc2Sc2ccccc21 (configuration not stated)	none (no result: ELG1 genotox, SMN2 splice up, Rab9 promoter act, ELG1 DNA repair, NPC1 prom act)
c1nnc(-c2ccc3c(c2)OCO3)o1	none
O=C(Nc1ccc(Br)cc1F)c1ccc2nsnc2c1	ELG1 genotox 10.3µM, Rab9 promoter act 3.55µM, ELG1 DNA repair inconclusive, FLuc modulator inconclusive, NPC1 prom act 1.58µM (no result: SMN2 splice up)
